The text below walks through data of PubChem BioAssay (NCATS).

A number with no mark means an inactive call. Results filed as inconclusive are left out. Active and inactive are the calls of the source. Unless noted, calls follow the shape of the dose curve; as a rule, active = well fitted curve in either direction with a large enough effect (not every such curve was filed as active); inconclusive = small, poorly fitted or top-dose-only effect, or another doubt; inactive = flat fitted curve, though single readings scatter. Some results are limits rather than exact numbers.

The nature of assay [1]: AP1 Signaling Pathway (AID 357). Also: % is scaled to controls: 0 for no effect and ±100 for the full control effect. The conditions noted are these: ME-180 AP-1-bla reporter, EGF-induced, beta-lactamase ratio, 5 h; at 17.2 µM (top of the series) unless noted. Put shortly: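 Read-out was the 460nm/530nm emission ratio (excitation 405nm) after CCF4 loading for 2.5 hours at room temperature. Cells carried an AP-1-driven beta-lactamase reporter, were stimulated with EC50 EGF plus compound for 5 hours, and AC50 values came from titrations.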

Assay [2] can be described thus: Stat Signaling Pathway (AID 446).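 Also: ME-180 cervical cancer cells given 40 pM IL-6 alongside compound; SIE-controlled beta-lactamase reporter measured as 460/530 nm FRET emission ratio; % is scaled to controls: 0 for no effect and ±100 for the full control effect.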 The conditions noted are these: ME-180 SIE beta-lactamase reporter, IL-6 stimulated, 5 h; at 17.2 µM (top of the series) unless noted. A digest of the protocol:
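ME-180 cells carrying a SIE-driven beta-lactamase reporter are stimulated with 40 pM IL-6 for 5 h at 37C in the presence of compound. The 460/530 nm FRET substrate ratio is read after 2.5 h at RT. Data are normalised to 300 pM IL-6 and to 125 nM JAK inhibitor controls.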

In assay [3] the target is Glucocorticoid receptor (Homo sapiens) (UniProt P04150). As to the kind of experiment: GR-GFP Redistribution (AID 450;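 active = compounds whose dose series gives a full or clear partial fitted curve of increased nuclear translocation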; also: potency is read from the fitted curve at half-maximal effect).
Assay [4] can be described thus: qHTS Assay for Identification of Small Molecule Agonists for Hypoxia Response Element Signaling Pathway (AID 914; active = well fitted activation curve with a large enough effect in the signal ratio, with a control signal flat, not every such curve was filed as active; the % refers to the signal ratio; also: potency is read from the fitted curve at half-maximal effect; as to activation: % of control where 0% means no effect). The conditions noted are these: ME-180 (cervical carcinoma) HRE-bla reporter, beta-lactamase ratio, CoCl2, 17 h; activation: stronger effect = higher value. Put shortly:
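Reporter activity (beta-lactamase, CCF4 460nm/530nm ratio) in HRE-bla ME-180 cells is recorded after 17 h compound exposure with EC50 CoCl2 at 37 degrees Celsius. AC50 values come from titration data.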
For orientation: Quantitative high-throughput screening tests each substance at several concentrations.

Assay [5] is described as follows: qHTS for Inhibitors of the vitamin D receptor (VDR): Hit Validation using a Texas Red Assay (AID 602201; active = well fitted curve in the direction sought with a large enough effect; an effect the other way counts as inactive or inconclusive; also: potency is read from the fitted curve at half-maximal effect). The conditions noted are these: VDR coregulator binding, Texas Red fluorescence polarization; agonist-bound VDR ligand-binding domain. Put shortly: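 Fluorescence polarization with 1.5 uM VDR-LBD, LG19078 and 7 nM Texas Red (final). After 2 hours at ambient temperature, read at Ex 595 nm/Em 615 nm.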

Assay [6] addresses Glucocorticoid receptor (Homo sapiens) (UniProt P04150). As to the kind of experiment: GR-EFC Redistribution (AID 451; calls by dose curve; also: potency is read from the fitted curve at half-maximal effect). The conditions noted are these: CHO-K1 GR-EFC translocation, beta-gal luminescence, 2 h. A digest of the protocol: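 CHO-K1 cells expressing nuclear EA and GR-ED fragments of b-gal; compounds titrated up to 46 uM final, 2 h at 37 C. GR nuclear translocation read as complemented b-gal luminescence after 1 h RT detection.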

Assay [7] concerns the target Cytochrome P450 2D6 (Homo sapiens) (UniProt P10635). Nature of the assay: qHTS Assay for Inhibitors and Substrates of Cytochrome P450 2D6 (AID 891; active = well fitted curve in the direction sought with a large enough effect; an effect the other way counts as inactive or inconclusive;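 also: luciferin methyl ether substrate demethylated by CYP2D6 with NADPH regeneration; % is scaled to controls: 0 for no effect and ±100 for the full control effect; nearly all actives have a fitted effect of over 60% in size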). Put shortly:
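Human CYP2D6 (5 nM) with 30 uM Luciferin-ME EGE (at Km) in 100 mM KPO4, compound preincubated 10 min, then NADPH regeneration system for 60 min at room temperature. Luciferin read by luminescence; normalized to 1.43 uM quinidine.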

Assay [8] has as its target Cytochrome P450 2C19 (Homo sapiens) (UniProt P33261). As to the kind of experiment: qHTS Assay for Inhibitors and Substrates of Cytochrome P450 2C19 (AID 899; active = well fitted curve in the direction sought with a large enough effect; an effect the other way counts as inactive or inconclusive; also: potency is read from the fitted curve at half-maximal effect; nearly all actives have a fitted effect of over 60% in size). A digest of the protocol: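 5 nM human CYP2C19 with 10uM Luciferin-H EGE (at KM) in 50mM KPO4, compound preincubated 10 min at 37C, then NADPH regeneration for 60 min at 37C. Luciferin read by luminescence after detection reagent; normalized to 57uM ketoconazole as full inhibition.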

In assay [9] the target is Mitogen-activated protein kinase 10 (Mus musculus) (UniProt Q61831). As to the kind of experiment: JNK3 AlphaScreen Assay (AID 530).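 Also: kinase came from lysate of stimulated human HepG2 cells; signal reports phosphorylation of biotinylated GST-cJun 1-79 at Ser73 with 10 µM ATP; % is scaled to controls: 0 for no effect and ±100 for the full control effect.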 Put shortly:
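Pre-activated (IL-1β/TNFα) JNK3 in HepG2 lysates phosphorylates biotin-GST-cJun(1-79), 10 uM ATP; anti-phospho-cJun(Ser73) AlphaScreen read at room temperature, pH 7.6 Tris buffer. Compounds pre-incubated 15 min as titrations.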
(In general: Bead proximity is the source of the signal in Alpha formats.)

The target in assay [10] is 3',5'-cyclic-AMP phosphodiesterase 4B (Homo sapiens) (UniProt Q07343). As to the kind of experiment: qHTS Assay for Inhibitors of PDE-IV (AID 607; active = well fitted activation curve with a large enough effect in the main read-out, with a control signal flat, not every such curve was filed as active; also: % of control where 0% means no effect). A digest of the protocol:
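HEK293 ACTOne cells with CNG channel (1000/well), endogenous PDE4; membrane potential dye, compounds up to 22.9 uM final. Fluorescence Ex 535/Em 590; RO 20-1724 (100 uM final) as reference.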

Assay [11] in a line: Confirmation and Secondary Assay for Modulators of Hemoglobin Beta Chain Splicing at IVS2 654 locus (AID 910; active = well fitted curve in the direction sought with a large enough effect; an effect the other way counts as inactive or inconclusive;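 also: HeLa cells stably carrying EGFP split by mutant beta-globin IVS2-654 intron; % of control where 0% means no effect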). A digest of the protocol: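 HeLa cells stably expressing EGFP interrupted by β-globin IVS2-654 intron, seeded overnight in Opti-MEM/2% FCS, then treated 2 days at 37 °C. Restored splicing read as total peak GFP intensity per well by laser scanning cytometry (488 nm excitation, 500–520 nm emission); 500 nM antisense PNA as control.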

Sequence of Glucocorticoid receptor (Homo sapiens) (P04150 whole entry, looked up, the tested form may be a part): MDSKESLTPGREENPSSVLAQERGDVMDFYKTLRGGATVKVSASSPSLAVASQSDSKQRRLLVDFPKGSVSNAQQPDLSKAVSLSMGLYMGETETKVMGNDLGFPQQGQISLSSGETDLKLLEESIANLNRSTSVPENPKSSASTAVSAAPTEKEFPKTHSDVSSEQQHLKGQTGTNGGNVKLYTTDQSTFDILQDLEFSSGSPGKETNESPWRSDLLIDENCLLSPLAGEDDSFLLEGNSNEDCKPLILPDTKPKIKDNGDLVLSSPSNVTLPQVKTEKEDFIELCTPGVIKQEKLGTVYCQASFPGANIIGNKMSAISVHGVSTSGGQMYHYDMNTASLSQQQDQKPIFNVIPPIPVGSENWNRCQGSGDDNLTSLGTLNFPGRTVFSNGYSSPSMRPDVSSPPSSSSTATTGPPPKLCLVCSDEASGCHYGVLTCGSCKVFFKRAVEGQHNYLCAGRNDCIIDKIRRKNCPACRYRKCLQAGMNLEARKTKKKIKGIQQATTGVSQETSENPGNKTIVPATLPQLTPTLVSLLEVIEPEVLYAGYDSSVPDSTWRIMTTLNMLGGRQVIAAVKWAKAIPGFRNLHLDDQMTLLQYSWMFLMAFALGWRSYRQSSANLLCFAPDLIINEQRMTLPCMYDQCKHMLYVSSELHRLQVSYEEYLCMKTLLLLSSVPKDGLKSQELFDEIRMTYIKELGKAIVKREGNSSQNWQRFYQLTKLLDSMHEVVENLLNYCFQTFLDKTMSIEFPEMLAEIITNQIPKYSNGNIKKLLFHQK
Sequence of Cytochrome P450 2D6 (Homo sapiens) (P10635 whole entry, looked up): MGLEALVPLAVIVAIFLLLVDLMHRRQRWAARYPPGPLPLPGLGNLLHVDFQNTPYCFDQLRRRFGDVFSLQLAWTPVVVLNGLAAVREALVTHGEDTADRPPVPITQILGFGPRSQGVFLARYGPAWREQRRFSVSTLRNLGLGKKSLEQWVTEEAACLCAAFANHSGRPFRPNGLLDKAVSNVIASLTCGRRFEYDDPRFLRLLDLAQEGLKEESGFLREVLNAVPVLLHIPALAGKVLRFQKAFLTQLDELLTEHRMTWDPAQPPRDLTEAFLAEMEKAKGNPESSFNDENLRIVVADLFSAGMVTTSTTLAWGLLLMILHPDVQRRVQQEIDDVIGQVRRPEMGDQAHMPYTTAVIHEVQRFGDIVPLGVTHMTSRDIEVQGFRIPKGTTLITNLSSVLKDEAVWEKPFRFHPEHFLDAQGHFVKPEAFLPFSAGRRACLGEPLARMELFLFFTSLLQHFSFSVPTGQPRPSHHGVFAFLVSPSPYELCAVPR
Sequence of Cytochrome P450 2C19 (Homo sapiens) (P33261 whole entry, looked up): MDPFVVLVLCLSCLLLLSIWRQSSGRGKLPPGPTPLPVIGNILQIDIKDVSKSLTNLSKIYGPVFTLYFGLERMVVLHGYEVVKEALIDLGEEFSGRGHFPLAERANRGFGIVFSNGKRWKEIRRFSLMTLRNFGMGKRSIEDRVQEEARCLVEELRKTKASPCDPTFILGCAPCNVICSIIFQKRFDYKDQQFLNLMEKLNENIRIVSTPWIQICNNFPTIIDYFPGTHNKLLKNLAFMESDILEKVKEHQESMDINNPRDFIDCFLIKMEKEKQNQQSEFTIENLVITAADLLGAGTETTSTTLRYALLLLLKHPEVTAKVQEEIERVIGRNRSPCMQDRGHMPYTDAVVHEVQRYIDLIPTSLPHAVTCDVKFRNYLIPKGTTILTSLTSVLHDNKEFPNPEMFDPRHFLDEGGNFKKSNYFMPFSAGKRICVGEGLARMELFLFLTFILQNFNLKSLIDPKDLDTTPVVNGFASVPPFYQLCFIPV
Sequence of 3',5'-cyclic-AMP phosphodiesterase 4B (Homo sapiens) (Q07343 whole entry, looked up): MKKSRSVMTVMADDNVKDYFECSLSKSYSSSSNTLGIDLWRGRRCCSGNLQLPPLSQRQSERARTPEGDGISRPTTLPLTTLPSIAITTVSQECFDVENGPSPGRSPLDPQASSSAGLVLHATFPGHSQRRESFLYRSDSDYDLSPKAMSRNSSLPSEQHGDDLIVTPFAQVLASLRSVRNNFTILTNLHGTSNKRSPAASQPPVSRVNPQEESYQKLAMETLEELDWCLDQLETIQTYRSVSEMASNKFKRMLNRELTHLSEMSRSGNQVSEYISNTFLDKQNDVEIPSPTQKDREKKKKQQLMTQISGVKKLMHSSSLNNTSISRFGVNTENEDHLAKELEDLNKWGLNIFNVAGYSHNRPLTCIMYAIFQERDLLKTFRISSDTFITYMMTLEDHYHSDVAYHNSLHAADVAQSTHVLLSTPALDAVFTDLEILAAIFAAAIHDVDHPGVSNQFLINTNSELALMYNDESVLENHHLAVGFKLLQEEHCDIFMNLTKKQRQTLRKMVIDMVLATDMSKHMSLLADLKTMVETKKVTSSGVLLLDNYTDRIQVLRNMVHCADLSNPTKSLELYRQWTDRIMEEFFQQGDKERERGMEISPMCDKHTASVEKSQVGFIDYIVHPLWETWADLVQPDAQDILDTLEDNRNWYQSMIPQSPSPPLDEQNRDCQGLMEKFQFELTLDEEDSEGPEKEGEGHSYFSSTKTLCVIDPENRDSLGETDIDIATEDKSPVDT

Take `COc1ccc(C2=CC(c3ccc(C)cc3)n3nnnc3N2)cc1` (stereo unspecified): the activity change, negative = inhibition in assay [1] is -20.8%. Besides, in assay [2], the activity, negative = inhibition was -14.7%. The Potency in assay [3] is greater than 20.6 µM; in assay [4], 10 µM (active).
For the compound `CCc1nc(N2CCCC2)c(C#N)c2c1CCCC2`, in assay [1], the activity change, negative = inhibition is -16.4%. For the same compound, in assay [2], the activity, negative = inhibition was -19.9%. The Potency in assay [3] is greater than 20.6 µM. The activation in [4] was -12%.
As for `Cc1ccccc1C(=O)c1ccc2c(c1)n(C)c(=O)n2C`, in assay [1], the activity change, negative = inhibition is 4.88%. In addition, the activity, negative = inhibition in assay [2] was -15.6%. Besides, the Potency in assay [3] is greater than 20.6 µM. Further, the activation in [4] is -17.8%.
For `COC(=O)c1[nH]c2cc(OC)ccc2c1NC(=O)CCN1CCCC(C)(C)C1`, in that order: -14.5%, 2.32%, greater than 20.6 µM and 10.2%.
As for `CC(C)Oc1ccc(C(=O)CCN2CCCCC2)cc1`, the activity change, negative = inhibition in [1] is -9.61%. Besides, in assay [2], the activity, negative = inhibition was -10.9%. For the same compound, the Potency in assay [3] is greater than 20.6 µM; in assay [5] it was 3.98 µM (active).
On to `Clc1ccc([C@@H](c2ccccc2Cl)C(Cl)Cl)cc1`, for which the activity change, negative = inhibition in assay [1] was -7.25% [at 38 µM]. Moreover, in assay [2], the activity, negative = inhibition is 2.17% [at 38 µM]. Moreover, the values for the Potency in assay [3], in assay [6] and in assay [8] were greater than 46 µM, greater than 46 µM and 0.631 µM (active), respectively. In addition, in assay [7], the Potency entry is “inactive”.
As to `CC12CN3CC(C)(CN(C1)C3c1ccc(Br)cc1O)C2` (stereo unspecified), the activity change, negative = inhibition in assay [1] was -9.61%. The activity, negative = inhibition in [2] was -0.00253%. Besides, the Potency in assay [3] was greater than 20.6 µM. Further, the activation in assay [4] was -25.5%.
Regarding `CCCCCNC(=O)c1c(N)n(/N=C/c2ccco2)c2nc3ccccc3nc12`, in assay [1], the activity change, negative = inhibition was 20.3%. The activity, negative = inhibition in assay [2] is 28.5%. Further, the Potency in [3] was greater than 20.6 µM; in assay [4] it was 7.94 µM (active).
Consider `Cc1nc(Sc2cccn2C)c(C(F)(F)F)c(=O)[nH]1`, for which the activity change, negative = inhibition in [1] is -5.32%. For the same compound, in assay [2], the activity, negative = inhibition was -1.21%. Also, the Potency in [3] is greater than 20.6 µM. Further, the activation in [4] was 6.77%.
With `CCCc1cc(=O)oc2c(CN3CCN(C)CC3)c(O)c(Cl)cc12`, in assay [1], the activity change, negative = inhibition is -0.941%. Further, the activity, negative = inhibition in assay [2] is -1.37%. Besides, the values for the Potency in assay [3] and in assay [4] were greater than 20.6 µM and 5.01 µM (active), respectively.
Turning to `O=C(CCN1CCc2ccccc2CC1)c1ccc2c(c1)OCCO2`, the activity change, negative = inhibition in [1] was -22%. In [2], the activity, negative = inhibition was 12.8%. Moreover, the results for the Potency in assay [3] and in assay [5] were greater than 20.6 µM and 10 µM (active), respectively.
Turning to `C[N+](C)(C)[C@@H](C1=CCCC1=O)c1ccccc1`, the activity change, negative = inhibition in assay [1] was 3.55% [at 7.69 µM]; in assay [9], 5.46% [at 11.4 µM]. For the same compound, in assay [2], the activity, negative = inhibition was -12.6% [at 7.69 µM]. For the same compound, the Potency in assay [3] is greater than 46 µM; in assay [6], greater than 9.22 µM. Further, the Potency entry in assay [10] was “inactive”. Besides, the activation in assay [4] was -1.62%.
Take `COCCCNC(=O)c1c(N)n(/N=C/c2cccnc2)c2nc3ccccc3nc12`: the activity change, negative = inhibition in assay [1] was -15.5%. Further, the activity, negative = inhibition in assay [2] was -20.9%. The Potency in assay [3] was greater than 20.6 µM; in assay [4], 10 µM (active).
As to `CCCCn1cnc2c(c1=O)c1nc3ccccc3nc1n2Cc1ccc2c(c1)OCO2`, the activity change, negative = inhibition in assay [1] was 29.8%. Further, the activity, negative = inhibition in [2] is 10.3%. Moreover, the Potency in assay [3] is greater than 20.6 µM; in assay [4], 12.6 µM (active).
With `CC(CN1CCN(C)CC1)OC(=O)c1ccc(Cl)cc1Cl` (stereo unspecified), in [1], the activity change, negative = inhibition is 12%. For the same compound, the activity, negative = inhibition in assay [2] is -1.03%. In addition, in assay [3], the Potency was greater than 20.6 µM. Moreover, in assay [4], the activation is -4.39%.
`Cc1cccc(CNc2ccnc(-c3ccc(N(C)C)cc3)n2)c1`: in assay [1], the activity change, negative = inhibition was -16% [at 7.69 µM]. The activity, negative = inhibition in [2] is -22.6% [at 7.69 µM]. Besides, the Potency in assay [3] and in assay [6] was greater than 46 µM each time. Further, the Potency result in assay [9] and in [11] was “inactive” each time.
Take `COc1ccc(-n2c(SCC(N)=O)nc3sc4c(c3c2=O)CCN(C)C4)cc1`: in assay [1], the activity change, negative = inhibition was -7.72%. The activity, negative = inhibition in assay [2] was 2.19%. Besides, the Potency in assay [3] is greater than 20.6 µM. Besides, the activation in assay [4] was -0.0215%.
As for `COc1ccc(OC)c2c(N)c(C#N)c(C(F)(F)C(F)(F)F)nc12`, in assay [1], the activity change, negative = inhibition is 5.08%. Further, the activity, negative = inhibition in assay [2] was 14%. Also, the Potency is greater than 20.6 µM in [3] and 10 µM (active) in [4].
On to `CNc1oc(-c2ccccc2Cl)nc1C#N`, for which, in assay [1], the activity change, negative = inhibition was -4.94%. The activity, negative = inhibition in [2] is -0.918%. In addition, the Potency in assay [3] is greater than 20.6 µM. Moreover, the activation in assay [4] was 10.7%.
As for `N=c1c(C(=O)NCc2ccccc2)cc2c(=O)n3ccccc3nc2n1Cc1ccco1`, the activity change, negative = inhibition in assay [1] is -5.29%. Moreover, the activity, negative = inhibition in assay [2] was 19.8%. The Potency is greater than 20.6 µM in assay [3] and 6.31 µM (active) in [4].
For `c1ccc2c(c1)NC(c1ccncc1)n1c-2nc2ccccc21` (stereo unspecified), in [1], the activity change, negative = inhibition was -17.1%. Moreover, in assay [2], the activity, negative = inhibition is -7.32%. The Potency in assay [3] was greater than 20.6 µM. The activation in [4] was 15.3%.
With `CCc1ccc(-c2cn3nc(C)c(C)nc3n2)cc1`, the activity change, negative = inhibition in assay [1] is 0.521%. Further, in [2], the activity, negative = inhibition is 11.8%. For the same compound, the Potency is greater than 20.6 µM in assay [3] and 10 µM (active) in assay [4].
In the case of `Cc1c(/C(O)=C2\C(=O)C(=O)N(CCCN(C)C)C2c2ccccc2)cnn1-c1ccccc1` (stereo unspecified), the activity change, negative = inhibition in assay [1] is -3.19%. The activity, negative = inhibition in assay [2] is 0.518%. Besides, the Potency in [3] is greater than 20.6 µM. The activation in assay [4] was 3.31%.
As for `CCOC(=O)c1ccc(N=Cc2nc(-c3ccccc3)oc2OC(C)=O)cc1`, in [1], the activity change, negative = inhibition is -16.3%. In addition, the Potency in [3] was greater than 20.6 µM.
Taken in the same sequence, the figures for `N#Cc1c(N)n(CCOC(=O)c2ccc(Cl)cc2)c2nc3ccccc3nc12` were 19.1% and greater than 20.6 µM.
Taken in the same sequence, the figures for `Oc1oc(-c2ccco2)nc1C=Nc1cccc(Cl)c1` were -27% and greater than 20.6 µM.
As to `Clc1ccccc1CSc1nnc(-c2ccco2)c(-c2ccco2)n1`, in assay [1], the activity change, negative = inhibition was 10.8%. The Potency in assay [3] was greater than 20.6 µM.
Take `COCCNC(=O)c1c(N)n(CCC2=CCCCC2)c2nc3ccccc3nc12`: in [1], the activity change, negative = inhibition was 28.7%. Besides, in assay [3], the Potency is greater than 20.6 µM.
Turning to `CC(C)(C)C1CCC2(CC1)C(C#N)=C(SCC(=O)Nc1ccccc1)NC(=O)C2C#N` (stereo unspecified), the activity change, negative = inhibition in [1] is -1.12%. Moreover, the Potency in assay [3] was greater than 20.6 µM.
